Calls of active or inactive are those of the source.
Key:
[1] = binders of probe aFSTL3 on microarray, primary screen, stem cell growth factor project, biochemical, small-molecule microarray, fluorescence 635/667 (AID 1064); settings: higher = more signal;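 note: measures binding of the biotinylated anti-FSTL3 antibody to printed compounds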
[2] = binders from COS7 lysate, DM2A8 probe, primary screen, torsin A project, cell lysate, small-molecule microarray, fluorescence 635/667 (AID 1065); settings: higher = more signal, COS7 lysate expressing mutant human TOR1A
[3] = binders of probe aFGF2 on microarray, primary screen, stem cell growth factor project, biochemical, small-molecule microarray, fluorescence 635/667 (AID 1067); settings: higher = more signal;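 note: measures binding of biotinylated aFGF2 protein to printed compounds on slides; z-score merges feature fluorescence and signal-to-noise across triplicate slides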
[4] = binders of probe aFGF10 on microarray, primary screen, stem cell growth factor project, biochemical, small-molecule microarray, fluorescence 635/667 (AID 1071); settings: higher = more signal;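 note: score merges 667 nm spot intensity and signal to noise from triplicate slides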
[5] = target: Neurogenic locus notch homolog protein 2 (Homo sapiens) (UniProt Q04721); assay: Notch2 binders on small-molecule microarrays, primary screen, biochemical, small-molecule microarray, 635 nm fluorescence, stem cell growth factors (AID 1073); settings: Notch2 binding, higher = more signal
[6] = target: Pro-neuregulin-1, membrane-bound isoform (Homo sapiens) (UniProt Q02297); assay: NRG1 binders on small-molecule microarrays, primary screen, psychiatric disease protein project, biochemical, small-molecule microarray, fluorescence 635/667 (AID 1075); settings: NRG1 binding, 635 nm fluorescence, higher = more signal;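 note: score combines 667 nm spot fluorescence with signal to noise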
[7] = system: Neuregulin-1 EGF-like domain; assay: binders of neuregulin-1 EGF-like domain, primary screen, biochemical, small-molecule microarray, 635 nm fluorescence (AID 1081); settings: small-molecule microarray binding, higher = more signal;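 note: binding of the protein to compounds printed on small-molecule microarray slides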
[8] = FRG1 promoter luciferase signal modulators, primary screen, FRG1 inhibition for FSHD, cell-based, C2C12 myotubes, firefly/Renilla luciferase, luminescence (AID 1084); settings: higher = more signal, called active from +8 up or from −8 down
[9] = binders of probe aFST on microarray, primary screen, stem cell growth factor project, biochemical, small-molecule microarray, fluorescence 635/667 (AID 1086); settings: higher = more signal;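 note: score merges 667 nm fluorescence with signal-to-noise of each printed compound spot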
[10] = binders of probe aHhip on microarray, primary screen, stem cell growth factor project, biochemical, small-molecule microarray, fluorescence 635/667 (AID 1087); settings: higher = more signal;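 note: score merges spot fluorescence at 667nm with spot signal to noise ratio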

Neurogenic locus notch homolog protein 2 (Homo sapiens), sequence (Q04721 whole entry, looked up, canonical isoform): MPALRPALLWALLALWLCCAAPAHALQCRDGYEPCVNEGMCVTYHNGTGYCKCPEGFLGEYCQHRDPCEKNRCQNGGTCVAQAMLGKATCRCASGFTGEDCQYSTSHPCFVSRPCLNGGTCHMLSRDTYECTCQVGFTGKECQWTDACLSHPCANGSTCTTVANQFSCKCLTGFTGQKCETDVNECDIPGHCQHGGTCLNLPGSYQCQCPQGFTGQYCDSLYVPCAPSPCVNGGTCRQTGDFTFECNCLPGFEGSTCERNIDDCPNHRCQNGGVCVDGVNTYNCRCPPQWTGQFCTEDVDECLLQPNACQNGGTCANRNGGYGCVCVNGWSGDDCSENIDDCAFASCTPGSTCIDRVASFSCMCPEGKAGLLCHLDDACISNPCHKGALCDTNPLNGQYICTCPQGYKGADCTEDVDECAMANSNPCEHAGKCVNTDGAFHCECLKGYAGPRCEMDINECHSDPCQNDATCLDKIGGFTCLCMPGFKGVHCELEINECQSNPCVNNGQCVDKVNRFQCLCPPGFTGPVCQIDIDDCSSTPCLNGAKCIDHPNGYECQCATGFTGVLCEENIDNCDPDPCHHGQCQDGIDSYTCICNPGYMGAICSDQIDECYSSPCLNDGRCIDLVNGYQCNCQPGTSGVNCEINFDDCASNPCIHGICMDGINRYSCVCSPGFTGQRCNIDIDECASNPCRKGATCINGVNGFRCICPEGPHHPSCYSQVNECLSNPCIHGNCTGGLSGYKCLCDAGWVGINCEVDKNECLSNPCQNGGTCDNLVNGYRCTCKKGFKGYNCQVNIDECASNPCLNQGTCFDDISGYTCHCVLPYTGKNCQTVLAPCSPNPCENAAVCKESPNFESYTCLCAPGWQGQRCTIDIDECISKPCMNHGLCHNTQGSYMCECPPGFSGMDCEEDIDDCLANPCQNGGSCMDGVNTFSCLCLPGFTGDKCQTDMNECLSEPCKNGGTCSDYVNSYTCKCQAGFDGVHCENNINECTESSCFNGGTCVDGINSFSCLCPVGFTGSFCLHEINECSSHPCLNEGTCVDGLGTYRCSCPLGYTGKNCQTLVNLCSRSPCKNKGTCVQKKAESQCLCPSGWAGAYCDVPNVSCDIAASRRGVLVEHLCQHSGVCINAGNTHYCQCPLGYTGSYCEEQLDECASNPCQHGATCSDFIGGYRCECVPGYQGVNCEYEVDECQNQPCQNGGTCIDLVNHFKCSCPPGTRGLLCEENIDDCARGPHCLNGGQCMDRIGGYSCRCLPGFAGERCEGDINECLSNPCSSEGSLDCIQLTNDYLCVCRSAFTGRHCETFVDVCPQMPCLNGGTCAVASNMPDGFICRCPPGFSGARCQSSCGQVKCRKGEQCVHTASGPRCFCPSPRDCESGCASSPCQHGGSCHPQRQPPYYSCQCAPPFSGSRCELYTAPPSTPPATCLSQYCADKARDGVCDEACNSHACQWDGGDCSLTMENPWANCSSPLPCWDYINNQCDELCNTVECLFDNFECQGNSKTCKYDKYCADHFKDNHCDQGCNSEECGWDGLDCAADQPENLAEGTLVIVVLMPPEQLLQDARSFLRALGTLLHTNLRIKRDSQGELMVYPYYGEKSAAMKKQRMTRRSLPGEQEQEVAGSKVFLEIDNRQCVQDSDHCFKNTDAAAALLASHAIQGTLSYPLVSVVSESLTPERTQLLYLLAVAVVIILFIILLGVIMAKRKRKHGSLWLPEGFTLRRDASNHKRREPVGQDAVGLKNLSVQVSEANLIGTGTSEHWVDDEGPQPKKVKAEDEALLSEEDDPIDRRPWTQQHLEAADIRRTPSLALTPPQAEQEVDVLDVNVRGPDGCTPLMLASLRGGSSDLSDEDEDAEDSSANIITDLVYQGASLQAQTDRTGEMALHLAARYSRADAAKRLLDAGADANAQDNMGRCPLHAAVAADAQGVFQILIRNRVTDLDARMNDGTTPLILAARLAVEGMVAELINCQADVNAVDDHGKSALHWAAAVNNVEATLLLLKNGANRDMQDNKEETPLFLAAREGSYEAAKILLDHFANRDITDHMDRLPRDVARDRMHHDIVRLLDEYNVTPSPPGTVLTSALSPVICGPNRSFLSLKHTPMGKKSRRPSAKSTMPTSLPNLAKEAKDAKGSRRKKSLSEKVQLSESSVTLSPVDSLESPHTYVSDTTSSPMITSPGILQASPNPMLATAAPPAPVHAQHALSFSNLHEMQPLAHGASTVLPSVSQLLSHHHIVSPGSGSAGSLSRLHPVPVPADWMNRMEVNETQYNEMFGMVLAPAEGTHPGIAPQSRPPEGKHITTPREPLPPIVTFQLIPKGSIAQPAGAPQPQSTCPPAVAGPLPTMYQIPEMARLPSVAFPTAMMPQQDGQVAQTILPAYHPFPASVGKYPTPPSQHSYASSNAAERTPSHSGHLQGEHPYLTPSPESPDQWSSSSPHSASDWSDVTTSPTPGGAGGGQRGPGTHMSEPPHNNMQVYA
Pro-neuregulin-1, membrane-bound isoform (Homo sapiens), sequence (Q02297 whole entry, looked up, the tested form may be a part, canonical isoform): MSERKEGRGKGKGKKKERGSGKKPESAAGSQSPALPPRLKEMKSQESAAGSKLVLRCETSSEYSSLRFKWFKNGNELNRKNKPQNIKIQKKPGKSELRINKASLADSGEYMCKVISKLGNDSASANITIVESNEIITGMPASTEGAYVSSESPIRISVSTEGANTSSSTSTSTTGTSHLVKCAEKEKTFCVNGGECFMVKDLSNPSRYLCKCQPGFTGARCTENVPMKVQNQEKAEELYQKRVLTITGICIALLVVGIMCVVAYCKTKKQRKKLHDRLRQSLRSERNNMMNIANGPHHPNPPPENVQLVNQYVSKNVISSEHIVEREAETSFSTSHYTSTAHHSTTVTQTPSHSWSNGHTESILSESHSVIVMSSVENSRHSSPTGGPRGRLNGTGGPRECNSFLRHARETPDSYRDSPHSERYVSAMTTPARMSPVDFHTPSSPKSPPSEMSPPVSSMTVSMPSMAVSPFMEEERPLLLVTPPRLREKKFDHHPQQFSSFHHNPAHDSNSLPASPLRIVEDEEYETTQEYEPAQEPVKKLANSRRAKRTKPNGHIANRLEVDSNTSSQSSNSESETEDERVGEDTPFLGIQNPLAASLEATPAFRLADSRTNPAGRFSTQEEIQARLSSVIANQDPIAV

| Structure (SMILES) | composite z-score [1] | composite z-score [2] | composite z-score [3] | composite z-score [4] | composite z-score [5] | composite z-score [6] | composite z-score [7] | z-score [8] | composite z-score [9] | composite z-score [10] |
| --- | --- | --- | --- | --- | --- | --- | --- | --- | --- | --- |
| COc1ccc(CCNC(=O)[C@@]2(Sc3ccc(C)cc3)CC(=O)N(Cc3cc(C(F)(F)F)cc(C(F)(F)F)c3)[C@@H]2c2ccc(CO)cc2)cc1 | 0.575 | -0.748 | -0.188 | -0.498 | -1.79 | -0.854 | -0.637 | 0.522 (inactive) | -0.498 | 0.132 |
| COc1ccc([Si](C)(C)[C@H]2[C@H](CC(=O)N3Cc4ccccc4C[C@H]3CO)O[C@@]3(C(=O)N(Cc4cccc(N5C(=O)c6cccc7cccc5c67)c4)c4ccccc43)[C@@H]2C)cc1 | -0.581 | 0.847 | -0.0859 | 0.539 | 0.0297 | 0.997 | 1.03 | -2.61 (inactive) | 0.487 | -0.648 |
| C=C(/C(=C/C[C@@H](OC(C)=O)c1ccccc1OCCO)c1cc(C(=O)OC)ccc1OC)C(C)C | -0.101 | 0.179 | -0.049 | 0.643 | 0.632 | 0.685 | 0.5 | 0.178 (inactive) | -0.145 | -0.312 |
| COc1ccc(CC[C@H](O)c2cccc(OCC(=O)OC(C)(C)C)c2)cc1 | -0.386 | 1.08 | 0.106 | 0.359 | 0.966 | 0.576 | 0.977 | -0.0488 (inactive) | 0.736 | 0.136 |
| C=CCC(OC(C)=O)[C@@H]1[C@@H](N(Cc2cccc3ccccc23)C(=O)c2cccc3ccccc23)c2cc(OCCCO)ccc2N1C(=O)Cc1ccc2ccccc2c1 (stereo not given in full) | -0.101 | -0.391 | -0.116 | 0.19 | -0.168 | -0.371 | -0.648 | -1.89 (inactive) | -0.0942 | -0.166 |
| CC1CC/C=C\[C@H]2OC34C=CCN(c5ccc(Cl)cc5)C(=O)[C@H]3N(CCCO)C(=O)[C@]4(C)C2C(=O)O1 (stereo not given in full) | 0.316 | -1.4 | -0.162 | -1.11 | -0.932 | 1.38 | 1.64 | -0.0856 (inactive) | -0.558 | -0.296 |
| CC(C)C[C@@H]1NC(=O)[C@H]2C[C@@H](C(=O)NCCCCCCNC(=O)CS)[C@@H](c3ccc(O)cc3)N2C1=O | -0.254 | 1.62 | -0.0297 | 0.437 | 0.766 | 1.22 | 1.34 | 1.61 (inactive) | 0.665 | -0.0296 |
| C=CC[C@]1(C(=O)OC)N=C(c2ccc(OCCCO)cc2)O[C@H]1c1ccccc1N=[N+]=[N-] | 0.638 | 0.402 | 0.288 | 1.13 | 1.42 | 1.5 | 1.4 | 3.21 (inactive) | 1.03 | 0.33 |
| CC(C)C(=C=CC[C@@H](O)c1cccc(OCCO)c1)CCO | -0.226 | 0.17 | -0.085 | 0.742 | 0.271 | -0.163 | 0.364 | -0.202 (inactive) | 0.321 | 0.0505 |
| C=CCNC(=O)[C@H]1[C@@H]2C(=O)O[C@@H](c3ccccc3)[C@@H](c3ccccc3)N2[C@@H](c2ccccc2OCCO)[C@]12C(=O)N(C(=O)OCCOC)c1ccccc12 | 0.041 | 0.3 | -0.0226 | 0.832 | 0.716 | 1.54 | 1.13 | -2.27 (inactive) | 0.186 | 0.0623 |
| CN(C)CCCC[C@@H]1NC(=O)[C@@H]2C[C@H](C(=O)NCc3ccc(F)cc3)[C@H](c3ccc(O)cc3)N2C1=O | 0.274 | 0.295 | -0.103 | 0.203 | -0.446 | 0.625 | 1.49 | 0.254 (inactive) | -0.512 | -0.191 |
| COCCOC(=O)N1C(=O)[C@@]2(c3cc(C#CCNC(N)=O)ccc31)[C@H](C(=O)NC[C@H](O)c1ccccc1)[C@H]1C(=O)O[C@H](c3ccccc3)[C@H](c3ccccc3)N1[C@@H]2c1ccc(OCCO)cc1 | 0.102 | 0.249 | 0.0198 | 0.656 | 0.431 | 0.634 | 0.877 | 0.769 (inactive) | 0.538 | -0.0994 |
| COC(=O)c1ccc([C@H](NC(=O)c2ccccc2)[C@]2(C)C[C@H]2C2CCCCC2)cc1 | 0.735 | -0.678 | 0.056 | 0.172 | 1.22 | 1.18 | 0.678 | -1 (inactive) | 0.86 | 0.245 |
| CC(C)CNC(=O)[C@@]1(C)c2ccccc2C(=O)N(Cc2cc(F)cc(C(F)(F)F)c2)[C@H]1c1ccc(CO)cc1 | -0.182 | -0.188 | -0.0422 | 0.325 | -0.102 | 0.669 | 1.11 | -1.48 (inactive) | 0.0289 | 0.0722 |
| CN(C)CCCNC(=O)[C@@]1(Cc2ccccc2I)c2ccccc2C(=O)N(Cc2ccccc2)[C@H]1c1ccc(CO)cc1 | -0.803 | -0.451 | 0.106 | 1.02 | 0.647 | 0.834 | 1.39 | -4.24 (inactive) | 0.386 | -0.66 |
| COC(=O)C1(CC(C)C)C=C2C(=C(C(C)C)C(=O)C2C)CN1 (stereo not given) | 0.901 | -0.241 | -0.0578 | -0.589 | -0.507 | 0.607 | 0.19 | 1.65 (inactive) | 0.315 | -0.0603 |
| CC1CC/C=C\[C@H]2OC34C=CCN(CCN5CCOCC5)C(=O)[C@H]3N(CCCCCCO)C(=O)[C@@H]4C2C(=O)O1 (stereo not given in full) | -0.0847 | -0.686 | -0.129 | -0.445 | -0.894 | -0.539 | 1.44 | 0.647 (inactive) | -0.493 | -0.171 |
| COc1ccc([Si](C)(C)[C@H]2[C@H](CCn3cc([C@H](O)c4ccccc4)nn3)O[C@@]3(C(=O)N(C)c4c(Br)cc(C)cc43)[C@@H]2C)cc1 | -0.0258 | 0.48 | -0.113 | -0.327 | -0.442 | 0.218 | 0.881 | -0.905 (inactive) | -0.438 | -0.0994 |
| COCCOC(=O)N1C(=O)[C@@]2(c3cc(C#CC4(O)CCCCCC4)ccc31)[C@H](c1ccccc1OCCO)N1[C@H](c3ccccc3)[C@H](c3ccccc3)OC(=O)[C@H]1[C@@H]2C(=O)N1CCCCCCC1 | 2.94 | 1.24 | 0.324 | 0.256 | 0.869 | 1.45 | 1.29 | -0.926 (inactive) | 2.73 | 1.83 |
| N[C@@H](Cc1ccccc1)Cn1cc(C2(O)CCCCC2)nn1 | -0.337 | 0.543 | -0.0718 | -0.244 | -0.232 | 0.138 | -0.204 | 2.2 (inactive) | 1.27 | 0.0722 |
| O=C1OCCC=C[C@H]2OC34C=CCN(c5ccc(Cl)cc5)C(=O)[C@H]3N(CCO)C(=O)[C@@H]4C12 (stereo not given in full) | 0.0828 | 1.85 | -0.166 | -0.434 | -0.568 | -0.666 | -0.501 | -0.0731 (inactive) | -0.564 | -0.0618 |
| CCOC(=O)C1=C(C(=O)OCC)N(S(=O)(=O)CC[Si](C)(C)C)[C@H](c2ccccc2)CC1 | 0.208 | 0.0516 | -0.0066 | 0.2 | 1.53 | -0.0059 | 0.884 | -2.55 (inactive) | 0.917 | 0.0623 |
| C[N+](C)(C)CCCCCCNC(=O)[C@H]1C[C@H]2C(=O)NCC(=O)N2[C@H]1c1cccc(OCCO)c1 | -0.513 | 0.44 | -0.0316 | 0.817 | -0.0407 | 0.205 | 1.27 | 2.33 (inactive) | -0.393 | -0.737 |
| COc1ccccc1CN1C(=O)c2ccccc2[C@@H](C(=O)NCCCN(C)C)[C@@H]1c1ccc(CO)cc1 | -0.192 | 0.132 | -0.161 | 0.461 | -0.203 | 0.648 | 0.695 | -3.53 (inactive) | 0.0644 | -0.266 |
| COCC1=C([C@H](O)CCc2ccccc2)[C@H](CO)n2c(=O)n(-c3ccccc3)c(=O)n2C1 | -0.13 | -0.235 | -0.112 | 0.204 | -0.423 | -0.675 | -0.416 | -3.19 (inactive) | -0.371 | -0.156 |
| CC(=O)NCCCC[C@@H]1NC(=O)[C@H]2C[C@@H](C(=O)NCCCCCC[N+](C)(C)C)[C@@H](c3ccc(O)cc3)N2C1=O | -0.383 | 0.808 | -0.144 | -0.351 | -0.181 | 1.35 | 1.41 | 5.36 (inactive) | -0.18 | -0.199 |
| CN(C)CCCC[C@@H]1NC(=O)[C@H]2C[C@@H](C(=O)NCc3ccc(F)cc3)[C@@H](c3ccc(O)cc3)N2C1=O | 0.0653 | 0.412 | -0.0904 | 0.268 | 0.201 | 0.865 | 1.25 | 1.07 (inactive) | -0.0224 | 0.028 |
| O=C1C2C=CC(C(O)C(c3ccccc3)c3ccccc3)N(Nc3ccccc3)C2C(=O)N1c1ccccc1 (stereo not given) | 0.35 | 0.0239 | 0.128 | 0.244 | 1.63 | 1.66 | 1.17 | -0.996 (inactive) | 1.01 | -0.318 |

— PubChem BioAssay
